In all, about 300,000 compounds went through this assay and about 37,000 (12%) were called active. Many of the other results were omitted from the sample, so actives are more common in it than they were. A number with no mark means an inactive call. Rule as the data show it: active = max response mostly above about 13% (no sharp cut-off); inactive = mostly below about 14%.
Experiment: Cycloheximide Counterscreen for Small Molecule Inhibitors of Shiga Toxin; also: read at 38.3 µM for the half of the compounds with a filed dose; 0% is about no effect
Conditions: cell reporter, cycloheximide protein synthesis inhibition counterscreen; active compounds read high

| SMILES | max response |
| --- | --- |
| CN(Cc1ccccc1)C(=O)c1ccc(NC2=NC3CS(=O)(=O)CC3S2)cc1 (stereo unspecified) | 0.883% |
| Cc1ccc(C(=O)NC2CCN(C(=O)Nc3ccccc3Cl)CC2)cc1 | -2.19% |
| Cc1ccc(OC(=O)c2c(C)nn(-c3ccccc3)c2C)cc1 | 47.6% (active) |
| O=[N+]([O-])c1ccccc1Nc1ccc(O)cc1 | -1.56% |
| O=C(c1cccc(N2CCCC2=O)c1)N1CCOCC1 | -1.05% |
| COCCn1c(C)cc(C(=O)CSc2nc3ccccc3c(=O)n2C(C)COC)c1C (stereo unspecified) | 13.4% |
| CCCc1nn(C)c2c(=O)[nH]c(-c3cc(S(N)(=O)=O)ccc3OCC)nc12 | -4.06% |
| Cc1cc(C)c2nc(SCCC#N)nc(C)c2c1 | 1.85% |
| O=C(c1cc2nc(-c3ccccc3)cc(-c3ccccc3)n2n1)N1CCC2(CC1)OCCO2 | 3.88% |
| O=C1NN(c2ccccc2)C(=O)/C1=C/c1ccc(-c2cccc(C(=O)O)c2)o1 | 21% |
| COc1cccc(C(=O)CC(=O)C(=O)Nc2ccc([N+](=O)[O-])cc2C)c1 | -0.608% |
| O=C(OCc1ccc([N+](=O)[O-])cc1)c1ccccn1 | -3.03% |
| Cc1cc(C2=NNC(=Nc3ccc(S(=O)(=O)N4CCOCC4)cc3)SC2)c(C)n1CC1CCCO1 (stereo unspecified) | 19.4% |
| CCCN1CCN(C(=O)CCCNC(=O)c2ccc(Cl)cc2)CC1 | -2.8% |
| COc1ccccc1NC(=O)CCN1CCN(c2ccc(Cl)cc2)CC1 | -0.528% |
| O=C(CN1C(=O)c2cccnc2Oc2ccc(Cl)cc21)Nc1ccc(F)cc1 | -3.07% |
| COc1ccccc1OCCNC(=O)CCNC(=O)c1ccccc1Cl | 5.13% |
| CN(C(=O)CN1C(=O)CCSc2ccc(S(=O)(=O)N3CCCC3)cc21)c1ccccc1 | 1.23% |
| O=C(CO/N=C/c1ccc(OC(F)F)cc1)NCc1ccc(F)cc1 | -1.6% |
| COC(=O)Cc1[nH]n(-c2nc3ccccc3s2)c(=O)c1C(C)=Nc1ccc(OC)cc1 | 38.2% (active) |
| Nc1nc(-c2ccccc2)cc(-c2ccccc2)n1 | 21% (active) |
| O=C(NCc1cccnc1)c1cccc(-c2cc3ccccc3oc2=O)c1 | 12.9% |
| CCN1CCN(C(=O)CSc2ccc(C)cc2)CC1 | 15.7% (active) |
| CCOC(=O)c1cnc(-c2ccccc2)nc1Oc1ccc(C)cc1 | -0.445% |
| S=c1[nH]nc(-c2cc(-c3ccsc3)n[nH]2)n1-c1ccccc1 | 6.52% |
| N#Cc1cccc(Nc2c3c(nc4ccccc24)CCCC3)c1 | -8.08% |

Reference: PubChem BioAssay AID2314 (National Center for Advancing Translational Sciences (NCATS), 2010)
